Results: paper PMC7862700, “An all-to-all approach to the identification of sequence-specific readers for epigenetic DNA modifications on cytosine”

What was measured:
Assay in all cases: DAPPL (digital affinity profiling via proximity ligation, sequencing); 10 mM Tris-HCl pH 7.5, 50 mM NaCl, 1 mM DTT, 4% glycerol, room temperature, 30 min; GST-TFs on glutathione beads, 16-mer random dsDNA library, 0.1% formaldehyde crosslink after washing; high values mean tight binding
Details in all cases: protein: recombinant; tags: N-terminal GST; dsDNA, one strand shown
ERF = molecular target: T1, ERF (Homo sapiens, UniProt P50548 1-548)
T1 sequence: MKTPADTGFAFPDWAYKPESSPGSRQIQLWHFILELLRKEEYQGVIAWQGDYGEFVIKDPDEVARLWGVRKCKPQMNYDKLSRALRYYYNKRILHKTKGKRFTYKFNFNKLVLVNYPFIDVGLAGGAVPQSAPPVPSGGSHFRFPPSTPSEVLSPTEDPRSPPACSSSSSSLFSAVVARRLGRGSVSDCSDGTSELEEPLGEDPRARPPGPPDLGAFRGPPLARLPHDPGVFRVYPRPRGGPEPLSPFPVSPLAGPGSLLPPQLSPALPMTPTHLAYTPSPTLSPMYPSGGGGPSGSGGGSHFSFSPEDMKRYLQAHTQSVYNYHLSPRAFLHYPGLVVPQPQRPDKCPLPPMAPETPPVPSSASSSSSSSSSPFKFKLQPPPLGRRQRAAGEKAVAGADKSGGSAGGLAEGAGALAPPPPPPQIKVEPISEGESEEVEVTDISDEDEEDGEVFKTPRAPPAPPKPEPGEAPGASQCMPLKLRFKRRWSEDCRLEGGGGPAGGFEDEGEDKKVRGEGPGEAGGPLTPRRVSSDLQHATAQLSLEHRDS
Method in brief: (§1)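 Pools of DNA-barcoded human transcription factors, expressed in yeast as GST fusions on glutathione beads and combined with a tag-only sample, were incubated with 200 nmole of a 16-mer random double-stranded DNA library. Incubation took 30 min at room temperature in Tris/NaCl/DTT/glycerol buffer and was followed by washing, 0.1% formaldehyde crosslinking, proximity ligation (BsaI/T4 ligase, 1 h, 37 °C), PCR amplification and sequencing on an Illumina NextSeq500. Binding signal is the ratio of a hexamer's read frequency for a factor to its frequency for the tag-only sample.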

ETV3L = molecular target: T2, ETV3L (Homo sapiens, UniProt Q6ZN32 1-361)
T2 sequence: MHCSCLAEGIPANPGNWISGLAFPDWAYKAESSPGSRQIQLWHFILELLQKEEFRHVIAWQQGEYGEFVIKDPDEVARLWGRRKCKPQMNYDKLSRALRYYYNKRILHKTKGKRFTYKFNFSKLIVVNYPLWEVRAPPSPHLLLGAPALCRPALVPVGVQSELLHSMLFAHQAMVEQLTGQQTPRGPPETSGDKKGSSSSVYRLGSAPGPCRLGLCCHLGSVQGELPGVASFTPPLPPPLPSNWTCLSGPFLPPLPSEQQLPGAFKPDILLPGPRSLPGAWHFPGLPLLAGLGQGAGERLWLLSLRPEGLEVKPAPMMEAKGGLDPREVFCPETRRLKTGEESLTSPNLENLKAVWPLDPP
Method in brief: as §1

ETS2 = molecular target: T3, ETS2 (Homo sapiens, UniProt P15036 1-469)
T3 sequence: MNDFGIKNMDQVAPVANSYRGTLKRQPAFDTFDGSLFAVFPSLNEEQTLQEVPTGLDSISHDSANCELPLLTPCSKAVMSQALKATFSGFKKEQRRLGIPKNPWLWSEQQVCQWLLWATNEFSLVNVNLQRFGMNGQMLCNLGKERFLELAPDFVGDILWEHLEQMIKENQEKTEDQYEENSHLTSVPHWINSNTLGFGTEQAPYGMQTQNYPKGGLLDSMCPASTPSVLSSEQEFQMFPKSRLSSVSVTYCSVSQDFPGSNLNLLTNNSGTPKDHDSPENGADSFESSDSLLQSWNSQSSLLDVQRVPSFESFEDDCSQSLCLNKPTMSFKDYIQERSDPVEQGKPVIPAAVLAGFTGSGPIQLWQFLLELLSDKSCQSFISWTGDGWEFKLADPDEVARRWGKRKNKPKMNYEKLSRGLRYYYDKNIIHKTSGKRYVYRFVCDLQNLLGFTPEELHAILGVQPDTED
Method in brief: as §1

SPDEF = molecular target: T4, SPDEF (Homo sapiens, UniProt O95238 1-335)
T4 sequence: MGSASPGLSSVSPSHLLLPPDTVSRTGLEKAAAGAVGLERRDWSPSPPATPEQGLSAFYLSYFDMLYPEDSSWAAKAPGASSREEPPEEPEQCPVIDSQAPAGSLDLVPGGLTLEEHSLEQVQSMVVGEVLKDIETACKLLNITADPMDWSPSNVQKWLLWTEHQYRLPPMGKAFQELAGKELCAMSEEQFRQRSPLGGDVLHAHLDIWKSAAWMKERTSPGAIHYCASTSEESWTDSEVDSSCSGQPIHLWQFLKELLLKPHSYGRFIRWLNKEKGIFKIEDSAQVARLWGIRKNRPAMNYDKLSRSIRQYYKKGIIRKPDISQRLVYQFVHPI
Method in brief: as §1

ETV7 = molecular target: T5, ETV7 (Homo sapiens, UniProt Q9Y603 1-341)
T5 sequence: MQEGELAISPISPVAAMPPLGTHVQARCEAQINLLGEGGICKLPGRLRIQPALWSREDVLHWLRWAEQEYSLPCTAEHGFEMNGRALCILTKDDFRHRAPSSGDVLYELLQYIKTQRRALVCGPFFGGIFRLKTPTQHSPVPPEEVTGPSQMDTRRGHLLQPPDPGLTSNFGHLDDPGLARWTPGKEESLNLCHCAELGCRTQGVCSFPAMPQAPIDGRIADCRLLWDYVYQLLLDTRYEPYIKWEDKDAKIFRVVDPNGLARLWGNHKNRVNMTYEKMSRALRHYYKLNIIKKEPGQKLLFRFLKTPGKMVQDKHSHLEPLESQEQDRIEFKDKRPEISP
Method in brief: as §1

ELF5 = molecular target: T6, ELF5 (Homo sapiens, UniProt Q9UKW6-2 1-255)
T6 sequence: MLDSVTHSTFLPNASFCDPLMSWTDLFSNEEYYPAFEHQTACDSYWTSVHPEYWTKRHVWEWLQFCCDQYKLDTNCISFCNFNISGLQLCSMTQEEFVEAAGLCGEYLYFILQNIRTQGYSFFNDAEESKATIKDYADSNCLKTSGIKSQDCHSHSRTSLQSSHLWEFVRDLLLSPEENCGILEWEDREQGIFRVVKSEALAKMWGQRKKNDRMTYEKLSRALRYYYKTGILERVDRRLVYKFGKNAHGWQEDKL
Method in brief: as §1

ETV3 = molecular target: T7, ETV3 (Homo sapiens, UniProt P41162-2 1-143)
T7 sequence: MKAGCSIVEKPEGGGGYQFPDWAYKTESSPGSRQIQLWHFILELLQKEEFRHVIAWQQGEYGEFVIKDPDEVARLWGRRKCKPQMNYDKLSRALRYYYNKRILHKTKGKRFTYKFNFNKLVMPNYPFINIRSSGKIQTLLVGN
Method in brief: as §1

ETV6 = ETV6 (Homo sapiens, UniProt P41212 1-452)
Chain of ETV6 (P41212 whole entry): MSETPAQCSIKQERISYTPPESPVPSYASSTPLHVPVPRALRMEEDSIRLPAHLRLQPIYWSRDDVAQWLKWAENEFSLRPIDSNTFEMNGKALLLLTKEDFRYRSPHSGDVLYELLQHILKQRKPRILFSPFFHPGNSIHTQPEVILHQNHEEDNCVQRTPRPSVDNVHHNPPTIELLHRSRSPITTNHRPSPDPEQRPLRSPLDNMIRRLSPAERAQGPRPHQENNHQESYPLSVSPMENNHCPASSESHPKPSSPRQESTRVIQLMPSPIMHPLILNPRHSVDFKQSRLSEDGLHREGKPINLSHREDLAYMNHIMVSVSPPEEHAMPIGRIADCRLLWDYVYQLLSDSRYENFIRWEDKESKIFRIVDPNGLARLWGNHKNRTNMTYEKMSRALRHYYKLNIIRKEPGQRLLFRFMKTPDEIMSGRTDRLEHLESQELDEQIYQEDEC
Method in brief: as §1

Sequence | binding signal (ERF) | binding signal (ETV3L) | binding signal (ETS2) | binding signal (SPDEF) | binding signal (ETV7) | binding signal (ELF5) | binding signal (ETV3) | binding signal (ETV6)
TCTCGG | 1.24 fold enrichment (6-mer frequency, TF over GST control) | 1.48 fold enrichment (6-mer frequency, TF over GST control) | 1.3 fold enrichment (6-mer frequency, TF over GST control) | 1.24 fold enrichment (6-mer frequency, TF over GST control) | 1.23 fold enrichment (6-mer frequency, TF over GST control) | 1.32 fold enrichment (6-mer frequency, TF over GST control) | 1.37 fold enrichment (6-mer frequency, TF over GST control) | 1.33 fold enrichment (6-mer frequency, TF over GST control)
TTACTA | 1.27 fold enrichment (6-mer frequency, TF over GST control) | 1.32 fold enrichment (6-mer frequency, TF over GST control) | 1.2 fold enrichment (6-mer frequency, TF over GST control) | 1.21 fold enrichment (6-mer frequency, TF over GST control) | 1.36 fold enrichment (6-mer frequency, TF over GST control) | 1.19 fold enrichment (6-mer frequency, TF over GST control) | 1.23 fold enrichment (6-mer frequency, TF over GST control) | 1.2 fold enrichment (6-mer frequency, TF over GST control)
ATATCG | 1.23 fold enrichment (6-mer frequency, TF over GST control) | 1.23 fold enrichment (6-mer frequency, TF over GST control) | 1.17 fold enrichment (6-mer frequency, TF over GST control) | 1.26 fold enrichment (6-mer frequency, TF over GST control) | 1.16 fold enrichment (6-mer frequency, TF over GST control) | 1.1 fold enrichment (6-mer frequency, TF over GST control) | 1.14 fold enrichment (6-mer frequency, TF over GST control) | 1.09 fold enrichment (6-mer frequency, TF over GST control)
TAATGC | 1.07 fold enrichment (6-mer frequency, TF over GST control) | 1.16 fold enrichment (6-mer frequency, TF over GST control) | 1.2 fold enrichment (6-mer frequency, TF over GST control) | 1.17 fold enrichment (6-mer frequency, TF over GST control) | 1.13 fold enrichment (6-mer frequency, TF over GST control) | 1.17 fold enrichment (6-mer frequency, TF over GST control) | 1.16 fold enrichment (6-mer frequency, TF over GST control) | 1.13 fold enrichment (6-mer frequency, TF over GST control)
TTATTT | 1.26 fold enrichment (6-mer frequency, TF over GST control) | 1.38 fold enrichment (6-mer frequency, TF over GST control) | 1.41 fold enrichment (6-mer frequency, TF over GST control) | 1.19 fold enrichment (6-mer frequency, TF over GST control) | 1.46 fold enrichment (6-mer frequency, TF over GST control) | 1.43 fold enrichment (6-mer frequency, TF over GST control) | 1.41 fold enrichment (6-mer frequency, TF over GST control) | 1.4 fold enrichment (6-mer frequency, TF over GST control)
TCTAAT | 1.26 fold enrichment (6-mer frequency, TF over GST control) | 1.14 fold enrichment (6-mer frequency, TF over GST control) | 1.21 fold enrichment (6-mer frequency, TF over GST control) | 1.21 fold enrichment (6-mer frequency, TF over GST control) | 1.07 fold enrichment (6-mer frequency, TF over GST control) | 1.11 fold enrichment (6-mer frequency, TF over GST control) | 1.05 fold enrichment (6-mer frequency, TF over GST control) | 1.2 fold enrichment (6-mer frequency, TF over GST control)
TGCTGG | 1.2 fold enrichment (6-mer frequency, TF over GST control) | 1.22 fold enrichment (6-mer frequency, TF over GST control) | 1.07 fold enrichment (6-mer frequency, TF over GST control) | 1.15 fold enrichment (6-mer frequency, TF over GST control) | 1.13 fold enrichment (6-mer frequency, TF over GST control) | 1.07 fold enrichment (6-mer frequency, TF over GST control) | 1.11 fold enrichment (6-mer frequency, TF over GST control) | 1.06 fold enrichment (6-mer frequency, TF over GST control)
TAAAAG | 1.2 fold enrichment (6-mer frequency, TF over GST control) | 1.1 fold enrichment (6-mer frequency, TF over GST control) | 1.18 fold enrichment (6-mer frequency, TF over GST control) | 1.08 fold enrichment (6-mer frequency, TF over GST control) | 1.19 fold enrichment (6-mer frequency, TF over GST control) | 1.16 fold enrichment (6-mer frequency, TF over GST control) | 1.12 fold enrichment (6-mer frequency, TF over GST control) | 1.23 fold enrichment (6-mer frequency, TF over GST control)
CCGGCT | 1.59 fold enrichment (6-mer frequency, TF over GST control) | 1.69 fold enrichment (6-mer frequency, TF over GST control) | 1.71 fold enrichment (6-mer frequency, TF over GST control) | 2.32 fold enrichment (6-mer frequency, TF over GST control) | 1.74 fold enrichment (6-mer frequency, TF over GST control) | 1.92 fold enrichment (6-mer frequency, TF over GST control) | 1.7 fold enrichment (6-mer frequency, TF over GST control) | 1.77 fold enrichment (6-mer frequency, TF over GST control)
CTGTAT | 1.29 fold enrichment (6-mer frequency, TF over GST control) | 1.24 fold enrichment (6-mer frequency, TF over GST control) | 1.22 fold enrichment (6-mer frequency, TF over GST control) | 1.44 fold enrichment (6-mer frequency, TF over GST control) | 1.25 fold enrichment (6-mer frequency, TF over GST control) | 1.34 fold enrichment (6-mer frequency, TF over GST control) | 1.32 fold enrichment (6-mer frequency, TF over GST control) | 1.31 fold enrichment (6-mer frequency, TF over GST control)
TGGCTC | 1.31 fold enrichment (6-mer frequency, TF over GST control) | 1.5 fold enrichment (6-mer frequency, TF over GST control) | 1.23 fold enrichment (6-mer frequency, TF over GST control) | 1.32 fold enrichment (6-mer frequency, TF over GST control) | 1.22 fold enrichment (6-mer frequency, TF over GST control) | 1.21 fold enrichment (6-mer frequency, TF over GST control) | 1.44 fold enrichment (6-mer frequency, TF over GST control) | 1.36 fold enrichment (6-mer frequency, TF over GST control)
GGCTCT | 1.36 fold enrichment (6-mer frequency, TF over GST control) | 1.34 fold enrichment (6-mer frequency, TF over GST control) | 1.2 fold enrichment (6-mer frequency, TF over GST control) | 1.13 fold enrichment (6-mer frequency, TF over GST control) | 1.44 fold enrichment (6-mer frequency, TF over GST control) | 1.15 fold enrichment (6-mer frequency, TF over GST control) | 1.34 fold enrichment (6-mer frequency, TF over GST control) | 1.3 fold enrichment (6-mer frequency, TF over GST control)
ATGGTT | 1.27 fold enrichment (6-mer frequency, TF over GST control) | 1.36 fold enrichment (6-mer frequency, TF over GST control) | 1.36 fold enrichment (6-mer frequency, TF over GST control) | 1.18 fold enrichment (6-mer frequency, TF over GST control) | 1.27 fold enrichment (6-mer frequency, TF over GST control) | 1.27 fold enrichment (6-mer frequency, TF over GST control) | 1.34 fold enrichment (6-mer frequency, TF over GST control) | 1.3 fold enrichment (6-mer frequency, TF over GST control)
ACCGAC | 1.29 fold enrichment (6-mer frequency, TF over GST control) | 1.44 fold enrichment (6-mer frequency, TF over GST control) | 1.38 fold enrichment (6-mer frequency, TF over GST control) | 1.37 fold enrichment (6-mer frequency, TF over GST control) | 1.25 fold enrichment (6-mer frequency, TF over GST control) | 1.25 fold enrichment (6-mer frequency, TF over GST control) | 1.27 fold enrichment (6-mer frequency, TF over GST control) | 1.41 fold enrichment (6-mer frequency, TF over GST control)
CCTTTA | 1.34 fold enrichment (6-mer frequency, TF over GST control) | 1.38 fold enrichment (6-mer frequency, TF over GST control) | 1.32 fold enrichment (6-mer frequency, TF over GST control) | 1.38 fold enrichment (6-mer frequency, TF over GST control) | 1.23 fold enrichment (6-mer frequency, TF over GST control) | 1.41 fold enrichment (6-mer frequency, TF over GST control) | 1.33 fold enrichment (6-mer frequency, TF over GST control) | 1.41 fold enrichment (6-mer frequency, TF over GST control)
